Screening results: PubChem, several laboratories
V-ATPase pH: regulators of yeast V-ATPase proton pumping, primary screen, pHLuorin cytosolic pH fluorescence; S. cerevisiae; response, % at 10 µM; 350,000 tested, 0.37% active; in the data active = response mostly above about 7.3%, no sharp cut-off; inactive = mostly below about 5.4%; also: actives read high
tim23-1 inh: growth inhibitors of tim23-1 mutant yeast, primary screen, luminescence, uHTS; 330,000 tested, 1.3% active; inhibition, % at 20 µM; S. cerevisiae tim23-1 growth, BacTiter-Glo luminescence, 24 h; AID 463212, 2010;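 active = growth inhibition of the mutant yeast at or above 50%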;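 also: temperature-sensitive mutant grown at 25 °C; plate controls were DMSO-treated mutant yeast for no effect and medium wells lacking yeast for full effect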
tim10-1 inh: growth inhibitors of tim10-1 mutant yeast, primary screen, luminescence, uHTS; inhibition, % at 20 µM; S. cerevisiae tim10-1 ts strain growth, BacTiter-Glo, 24 h; 330,000 tested, 2.2% active;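 active = inhibition of at least 40%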;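 also: mutant grown at 25 °C; 0% = DMSO wells with yeast and 100% = wells holding no yeast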
TIM10 inh: growth inhibitors of isogenic TIM10 control yeast, primary screen, counter-screen for tim10-1 yeast inhibitor project, luminescence, uHTS; 330,000 tested, 1.4% active; inhibition, % at 10 µM; S. cerevisiae TIM10 strain growth, BacTiter-Glo luminescence, 24 h;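 active = inhibition of 40% or more at the single tested concentration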;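 also: wild-type TIM10 isogenic control strain grown at permissive 25 °C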
NALP3 yeast inh: NALP3 inflammasome inhibitors in reconstituted yeast, primary screen, luminescence, uHTS; inhibition, % at 10 µM; AID 2825, 2010; 330,000 tested, 0.39% active; Yeast reconstituted NLRP3/ASC/caspase-1, beta-gal luminescence, 24 h;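 active = inhibition of 50% or more; inactive = inhibition below 50%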;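 also: plate controls were induced DMSO wells for no effect and uninduced yeast grown without galactose for full effect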
NALP1 inh: NALP1 inflammasome inhibitors in reconstituted yeast, colorimetric, S. cerevisiae, triplicate retest | 280,000 tested, 0.61% active | S. cerevisiae NALP1/ASC/caspase-1 growth, X-gal OD620, 72 h | inhibition, % at 10 µM; in the data active = inhibition mostly above about 24%, no sharp cut-off; inactive = mostly below about 32%
NALP3 confirm: NALP3 inhibitors retested in yeast, confirmation, luminescence, single concentration. shares compounds with NALP3 yeast inh. yeast expressing human NALP3. inhibition, % at 10 µM. 1,300 tested, 81% active; in the data active = inhibition above about 48%
Casp1 ASC ctr: CASP1-PYCARD signaling inhibition in yeast, confirmatory test, counterassay for NLRP3 inhibitor program, one-dose; inhibition, % at 10 µM; yeast expressing Caspase-1-ASC, luminescence counter screen; 1,000 tested, 66% active; AID 488784, 2010; shares compounds with NALP3 yeast inh
NALP3 retest: NALP3 inhibitors in yeast, repeat test, confirmation, luminescence, single concentration, retest; shares compounds with NALP3 yeast inh; yeast expressing human NALP3, luminescence read-out; inhibition, % at 10 µM; 1,000 tested, 53% active
* hit, by the source's call; nt = no result given. Rows were chosen to be rich in hits. Some 4.2% of all compounds tested hit in one or more screens of this group. Rule as the data show it, unless noted: active = inhibition above about 50%; inactive = the rest.

SMILES | V-ATPase pH | tim23-1 inh | tim10-1 inh | TIM10 inh | NALP3 yeast inh | NALP1 inh | NALP3 confirm | Casp1 ASC ctr | NALP3 retest
Cc1ccsc1/C=N/NC(=O)Cn1nc(C)c([N+](=O)[O-])c1C | 2 | 6 | 2 | -2 | 12 | 29 | nt | nt | nt
Cc1[nH]c2ccc(C(=O)NCCN3CCOCC3)cc2c1C | 2 | -3 | -7 | -8 | 9 | 28 | nt | nt | nt
Cc1ccc2c(c1)c1c(n2C)C(=O)CCC1 | -1 | 4 | -3 | -1 | 54* | 7 | 56* | 63* | 52*
O=Cc1cnc(N2CCN(Cc3ccccc3)CC2)s1 | 1 | 11 | 5 | -4 | 7 | 8 | nt | nt | nt
O=C(NNC(=S)NC(=O)c1ccc(Br)cc1)c1ccc([N+](=O)[O-])cc1 | 2 | 30 | -2 | 8 | 53* | 4 | 37 | 37 | 54*
CCCc1nc(SCc2cccnc2)c2c(=O)n(C)c(=O)n(C)c2n1 | -1 | 35 | -11 | -19 | 54* | 32 | 66* | 57* | 47
Oc1c(N=Nc2ccccc2)sc2ccccc12 | -2 | 7 | 1 | 3 | 51* | -2 | 71* | nt | nt
COc1ccc(Nc2c(C)cccc2C)cc1 | -1 | 2 | 21 | 18 | -105 | -46 | -12 | nt | nt
O=Cc1cn(CCC(=O)O)nc1-c1cccc2ccccc12 | 3 | 16 | 15 | 8 | 3 | -9 | nt | nt | nt
Cc1nc2sc(-c3ccccc3)cc2c(=O)n1-n1cccc1 | -4 | -3 | 4 | -4 | 52* | -15 | 71* | 58* | 44
COc1ccc(Cl)cc1NC(=S)NCCc1ccc(S(N)(=O)=O)cc1 | 0 | -9 | 7 | 15 | 12 | -15 | nt | nt | nt
COc1cc2c(cc1OC)CN(C(=O)CN1C(=O)NC3(CCCCC3C)C1=O)CC2 (stereo unspecified) | -1 | 4 | -3 | 4 | 9 | nt | nt | nt | nt
O=C1CCC(C(=O)OCC(=O)N2N=C3/C(=C\c4ccccc4)CCCC3C2c2ccccc2)N1 (stereo unspecified) | -1 | nt | nt | nt | nt | nt | nt | nt | nt
CC(=O)Oc1ccc(Oc2ccc(-c3noc(C)n3)cc2)cc1 | 0 | 29 | -3 | -10 | 56* | 22 | 72* | 70* | 56*
CCOC(=O)c1c(C)[n+](-c2ccc(C)cc2)c(CC)c2cc(OC)c(OC)cc12 | 1 | 3 | 16 | 9 | 0 | 1 | nt | nt | nt
COc1ccc(C(=O)NC(=S)NNC(=O)c2cccc(C)c2)cc1 | 3 | 23 | 21 | 16 | 51* | nt | 48 | 49 | 48
Cc1ccc(NC(=O)CN2CCN(C(=O)c3ccco3)CC2)cc1 | 0 | 12 | 1 | -6 | 18 | 8 | nt | nt | nt
CC(=O)Oc1cccc(C(=O)Nc2ccccc2C(=O)N2CCCC2)c1 | -2 | 13 | 11 | 8 | 13 | 9 | nt | nt | nt
Cc1[nH]cnc1CSCCN | 3 | 11 | 2 | 10 | 58* | -4 | 69* | 54* | 65*
O=C(NCCCCc1ccccc1)c1ccc(Br)cc1 | -2 | 3 | -26 | -60 | 59* | -8 | 61* | 37 | 36
Cc1cccc(NC(=O)c2cnc3sccn3c2=O)c1 | 8 | 40 | 3 | 25 | 56* | 1 | 66* | 52* | 46
O=C(Cc1cccc2ccccc12)Nc1ccc(N2CCOCC2)cc1 | 0 | -13 | -16 | -19 | 25 | 12 | nt | nt | nt
O=C(NCCCCc1ccccc1)c1ccccc1F | 0 | 9 | -7 | -24 | 54* | 22 | 62* | 53* | 44
N#Cc1ccc(N2CCOCC2)nc1 | 11 | -13 | -12 | 0 | -10 | 4 | nt | nt | nt
COc1ccc(S(=O)(=O)Nc2ccc(S(=O)(=O)NCC3CCCO3)cc2)cc1 (stereo unspecified) | -3 | -7 | 1 | -1 | 14 | -3 | nt | nt | nt
SMILES | V-ATPase pH | tim23-1 inh | tim10-1 inh | TIM10 inh | NALP3 yeast inh | NALP1 inh | NALP3 confirm | Casp1 ASC ctr | NALP3 retest
C=CCNC(=O)c1cc(Cl)ccc1[N+](=O)[O-] | 5 | 10 | 1 | 15 | 8 | 30 | nt | nt | nt
CCOC(=O)/C(C#N)=C/c1cc2ccccc2nc1N1CCOCC1 | 2 | 31 | 33 | 22 | -2 | 32 | nt | nt | nt
CCn1cc([N+](=O)[O-])c(C(=O)Nc2c(C)nn(Cc3cccc(F)c3)c2C)n1 | 4 | 4 | 8 | 5 | -9 | 35 | nt | nt | nt
O=C(Cn1cncn1)N/N=C/c1ccc(Cl)cc1 | -1 | -3 | -11 | -18 | 5 | 29 | nt | nt | nt
O=C(Cc1cccc(Cl)c1)Nc1ccc(Br)cc1 | 1 | 22 | 1 | 6 | 54* | 2 | 39 | 57* | 48
O=c1c2cnn(-c3ccccc3)c2ncn1Cc1ccco1 | 1 | 20 | 25 | 6 | 37 | 4 | nt | nt | nt
COc1c(/C=N/Nc2nc(N3CCCCC3)nc(N3CCCCC3)n2)cccc1[N+](=O)[O-] | 2 | 14 | 21 | 8 | 16 | -4 | nt | nt | nt
CCOC(=O)CCN(Cc1cccs1)S(=O)(=O)c1ccc(Cl)cc1 | 0 | 27 | 20 | 16 | 15 | 14 | nt | nt | nt
CCCNC(=O)c1c(O)c2cccc3c2n(c1=O)CCC3 | -4 | nt | nt | nt | nt | -1 | nt | nt | nt
Nc1c(-c2cccc(Cl)c2)cnn1-c1cccc(C(F)(F)F)c1 | -4 | 31 | 17 | 17 | 54* | 23 | 73* | 65* | 50*
CC(C)(C)c1csc(N/N=C/c2cccnc2)n1 | 1 | 18 | 19 | 19 | 58* | 24 | 68* | 76* | 56*
O=C(CCS(=O)(=O)c1cc(Br)cc2c1N(C(=O)C1CC1)CC2)NCc1ccco1 | -1 | nt | nt | nt | nt | 14 | nt | nt | nt
O=C(Cc1n[nH]c(=O)c2ccccc12)Nc1cccc(S(=O)(=O)N2CCCCCC2)c1 | -1 | -5 | 6 | 4 | 10 | nt | nt | nt | nt
O=[N+]([O-])c1cccnc1S(=O)(=O)c1ccccc1 | -1 | 9 | 22 | -5 | 58* | 25 | 63* | 50* | 39
CCCNC(=O)CSc1nc(COc2ccccc2)nc2ccccc12 | -1 | 11 | 24 | -21 | 42 | -2 | nt | nt | nt
Cc1cccc(C(=O)Oc2c(Br)cc(Br)cc2/C=N/NC(=O)c2ccncc2)c1 | 0 | 1 | -7 | -4 | 5 | 28* | nt | nt | nt
CCCn1nc(NC(=O)c2cccs2)c2cc3ccc(C)cc3nc21 | 1 | -2 | -4 | -3 | 21 | -3 | nt | nt | nt
